Compound activity as filed in PubChem BioAssay.
D2 PAM-1: potentiates the human D2 dopamine receptor allosterically; 0.23% of 360,000 active; DiscoveRx D2 beta-arrestin cells, luminescence, 90 min; 100% = 57 uM dopamine signal; potentiation, % (test concentration not listed); AID 624464; in the data active = potentiation above about 50%
Target sequence (P14416 whole entry, looked up): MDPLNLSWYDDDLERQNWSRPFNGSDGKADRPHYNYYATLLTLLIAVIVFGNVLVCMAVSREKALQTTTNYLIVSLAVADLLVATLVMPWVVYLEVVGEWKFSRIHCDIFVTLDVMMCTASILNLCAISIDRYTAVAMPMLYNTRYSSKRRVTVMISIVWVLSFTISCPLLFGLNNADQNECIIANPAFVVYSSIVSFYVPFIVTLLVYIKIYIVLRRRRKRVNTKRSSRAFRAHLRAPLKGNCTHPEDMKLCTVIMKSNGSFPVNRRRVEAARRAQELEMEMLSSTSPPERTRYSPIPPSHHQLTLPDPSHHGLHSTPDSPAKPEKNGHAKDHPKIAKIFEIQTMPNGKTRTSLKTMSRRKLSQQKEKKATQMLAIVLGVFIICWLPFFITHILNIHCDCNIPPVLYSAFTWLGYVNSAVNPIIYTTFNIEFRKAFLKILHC
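PathHunter D2 cells, attached overnight at 37 deg C, received compound in DMSO plus dopamine at EC20 (50 nM final) for 90 min at 37 deg C. Beta-arrestin recruitment was read as luminescence after 1 h with detection reagent at ambient temperature.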
D2 antag: antagonists of human D2 dopamine receptor | HEK293 TREx D2 cells, calcium flux, dopamine EC80 | inhibition, % at 10 µM | 2% of 340,000 active; in the data active = inhibition above about 30%; inactive = below that, where a call was filed; note: 0% is about no effect
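HEK293 T-REx D2 cells, tet-induced, calcium dye no-wash. Cpd pintool add, 180 s kinetic, then EC80 DA, 180 s kinetic. Ca flux read.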
D2 PAM-2: D2 dopamine receptor (human) potentiation. HEK293 T-REx D2, calcium flux, EC20 dopamine potentiation. potentiation, % at 10 µM. 0.34% of 340,000 active. AID 485347;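 active = potentiation over 3 SD above the plate norm, cut at about 30% in these data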; note: 0% is about no effect
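Potentiation of an EC20 dopamine calcium response is measured in a force-coupled, tetracycline-inducible Hek293 Trex D2 line. Compound-only kinetic reads over 180 s flag agonists before dopamine addition.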
D2 ag-1: agonists of human D2 dopamine receptor (beta-arrestin); DiscoveRx PathHunter D2 beta-arrestin, luminescence, 90 min; 100% = 57 uM dopamine signal; activation, % (concentration not given with the values); 0.084% of 360,000 active; AID 624465; in the data active = activation above about 40%
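DiscoveRx PathHunter D2 beta-arrestin cells (2,100/well) attached overnight, then compound-stimulated 90 min at 37 C in HBSS/10 mM HEPES/0.1% Tween-20 buffer; beta-galactosidase complementation read by luminescence after 1 h at ambient temperature. Dopamine 57 uM final (EC100) as control.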
D2 ag-2: D2 dopamine receptor (human) agonism. HEK293 T-REx D2 cells, calcium flux agonist mode. activation, % at 2 µM. AID 485358. P14416. 0.53% of 340,000 active;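 active = activation over 3 SD above normal in the single-dose calcium agonist read, cut at about 30% in these data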; note: 0% is about no effect
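HEK293 Trex D2 cells, tetracycline-induced, o/n 30 C 5% CO2; no-wash Ca dye, RT 30–90 min; 10-cycle baseline, 23 nl cpd added, kinetic Ca read 180 s; agonist hits = positive Ca response.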
* marks the source's active call; other numbers are inactive results. An excerpt weighted towards active compounds, which were near 2.4% of everything screened.

How did O=C(Oc1ccc2ccccc2c1)c1ccco1 do in these assays?
D2 PAM-1: 2; D2 antag: -7; D2 PAM-2: -6; D2 ag-1: -3; D2 ag-2: 0

How did O=C(Nc1ccccc1)c1cnc(N2CCCCC2)c2ccccc12 do in these assays?
D2 PAM-2: 9; D2 ag-2: 0

Results for COc1ccc(OC)c(CCNC(=O)Cn2nc(C)n3c(cc4sccc43)c2=O)c1 ?
D2 PAM-2: -2; D2 ag-2: 0

What do the screens show for `CC1=C(C)CC(C(=O)Nc2nc(-c3ccc(C)cc3C)c(C)s2)C(C(=O)O)C1` (configuration not stated)?
D2 PAM-1: 60*; D2 antag: -8; D2 PAM-2: -5; D2 ag-1: 4; D2 ag-2: 0

How did Cc1cc(C)cc(N2CC(C(=O)OCC(=O)Nc3cc(C)on3)CC2=O)c1 (configuration not stated) do in these assays?
D2 PAM-1: -5; D2 antag: 15; D2 PAM-2: 41*; D2 ag-1: -4; D2 ag-2: -1

Results for COc1ccc(N2CCN(S(=O)(=O)c3c(C)nc4scc(C)n4c3=O)CC2)cc1 ?
D2 PAM-1: -6; D2 antag: -3; D2 PAM-2: -2; D2 ag-1: -2; D2 ag-2: -1

How did CCOc1ccccc1N1CCN(C/C=C/c2ccc(N(C)C)cc2)CC1 do in these assays?
D2 PAM-1: -34; D2 antag: 79*; D2 PAM-2: -21; D2 ag-1: 0; D2 ag-2: 0

How did Nc1nnc(SCC(=O)Nc2nccs2)s1 do in these assays?
D2 PAM-1: 1; D2 antag: 5; D2 PAM-2: -5; D2 ag-1: -3; D2 ag-2: 2

How did CC(=O)N1CCc2cc(C(=O)CN3CCN(c4cccc(Cl)c4)CC3)ccc21 do in these assays?
D2 PAM-1: -13; D2 antag: 73*; D2 PAM-2: -16; D2 ag-1: 10; D2 ag-2: 54*

How did CCOc1ccccc1NC(=O)CSc1nnnn1-c1ccccc1 do in these assays?
D2 PAM-1: -7; D2 antag: 31*; D2 PAM-2: -2; D2 ag-1: 0; D2 ag-2: 2

How did COc1cc(C(=O)ON=C2C3CC4CC(C3)CC2C4)cc(OC)c1OC do in these assays?
D2 PAM-1: 18; D2 antag: -16; D2 PAM-2: 3; D2 ag-1: 45*; D2 ag-2: -1

Results for CC1CCN(S(=O)(=O)c2cc(C(=O)NC3(C)CCS(=O)(=O)C3)ccc2Br)CC1 (configuration not stated) ?
D2 PAM-1: -4; D2 antag: 31*; D2 PAM-2: -3; D2 ag-1: 12; D2 ag-2: 0

What do the screens show for `O=C(/C=C/c1cccc([N+](=O)[O-])c1)NCC1CCCO1` (configuration not stated)?
D2 PAM-1: -33; D2 antag: 60*; D2 PAM-2: 1; D2 ag-1: -1; D2 ag-2: -1

Results for COc1ccc(CN2CCCC(C(=O)c3ccc(SC)cc3)C2)cc1Cn1cccn1 (configuration not stated) ?
D2 PAM-1: -3; D2 antag: 33*; D2 PAM-2: -18; D2 ag-1: -3; D2 ag-2: 1

Results for Cc1occc1C(=O)N/N=C/C=C/c1ccccc1[N+](=O)[O-] ?
D2 PAM-1: -5; D2 antag: 38*; D2 PAM-2: -20; D2 ag-1: -4; D2 ag-2: -1

What do the screens show for `CCC(C)(C)n1nnnc1C(c1ccccc1)N1CCc2ccccc2C1` (configuration not stated)?
D2 PAM-1: -7; D2 antag: 3; D2 PAM-2: 9; D2 ag-1: 1; D2 ag-2: -1

What do the screens show for `CCOC(=O)c1ccc(NC(=O)CSC2=NC(=O)C(CC)C(=O)N2)cc1` (configuration not stated)?
D2 PAM-1: -14; D2 antag: 47*; D2 PAM-2: 4; D2 ag-1: -3; D2 ag-2: 1

How did CCOC(=O)c1c(-c2cccc([N+](=O)[O-])c2)csc1NC(=O)C1CC1 do in these assays?
D2 PAM-1: 55*; D2 antag: -28; D2 PAM-2: 8; D2 ag-1: 11; D2 ag-2: 0

How did CCC(C)S(=O)(=O)c1oc(-c2cccs2)nc1S(=O)(=O)c1ccccc1 (configuration not stated) do in these assays?
D2 PAM-2: 13; D2 ag-2: 10

How did CCOc1ccc(-n2c(SCC(=O)NC)nnc2-c2ccco2)cc1 do in these assays?
D2 PAM-1: -2; D2 antag: 36*; D2 PAM-2: 7; D2 ag-1: 2; D2 ag-2: 0

Results for COC(=O)c1[nH]c2c(c1C)C(=O)CC(c1ccc(OC)c(OC)c1)C2 (configuration not stated) ?
D2 PAM-1: 7; D2 ag-1: 1

What do the screens show for `COc1ccc(-c2[nH]ncc2CN2CCN(Cc3cccs3)CC2)cc1F`?
D2 PAM-1: -15; D2 antag: -15; D2 PAM-2: -21; D2 ag-1: 0; D2 ag-2: 1

What do the screens show for `COc1ccc(N(C(=O)/C=C\C(=O)Nc2ccc(C)cc2)C(C(=O)NCc2ccco2)c2ccc(C)cc2)cc1` (configuration not stated)?
D2 PAM-2: 9

How did O=C(c1nc(-c2ccc(Cl)cc2)n2c1CCCCC2)N1CCN(c2ccc(F)cc2)CC1 do in these assays?
D2 PAM-2: 1; D2 ag-2: 0

Results for COc1ccccc1N1CCN(CC(=O)Nc2cc(F)ccc2C)CC1 ?
D2 PAM-1: -32; D2 antag: 86*; D2 PAM-2: -23; D2 ag-1: -1; D2 ag-2: 0

What do the screens show for `CCCCN1C(N)=NC[C@H]1Cc1ccc(O)cc1`?
D2 PAM-1: -9; D2 antag: 48*; D2 PAM-2: -4; D2 ag-1: -5; D2 ag-2: 0

How did COC(=O)[C@H](CC(C)C)NS(=O)(=O)c1ccccc1 do in these assays?
D2 PAM-1: -9; D2 antag: 17; D2 PAM-2: 3; D2 ag-1: -2; D2 ag-2: -2

What do the screens show for `CC(C)N(Cc1nc(-c2ccccc2)no1)C(=O)c1ccc2c(c1)OCO2`?
D2 PAM-1: -8; D2 antag: 31*; D2 PAM-2: 4; D2 ag-1: 1; D2 ag-2: -3

How did CCOc1ccc(CCNC(=O)C2CCCN(c3nnc(C)c4c(C)n(-c5ccccc5)nc34)C2)cc1 (configuration not stated) do in these assays?
D2 PAM-2: 6; D2 ag-2: 1
